# Assay outcomes (PubChem)
# Tau fil binding: tau filament binding; P10636; recombinant tau filaments, thioflavin S fluorescence, 15 h; filaments grown with octadecylsulfate alongside compound; Potency, µM (top dose mostly 57.1 µM); hit rate 2% among 71,000; AID 596;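 note: actives lower thioflavin S fluorescence by blocking filaments or displacing dye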
# Target sequence (P10636 whole entry, looked up): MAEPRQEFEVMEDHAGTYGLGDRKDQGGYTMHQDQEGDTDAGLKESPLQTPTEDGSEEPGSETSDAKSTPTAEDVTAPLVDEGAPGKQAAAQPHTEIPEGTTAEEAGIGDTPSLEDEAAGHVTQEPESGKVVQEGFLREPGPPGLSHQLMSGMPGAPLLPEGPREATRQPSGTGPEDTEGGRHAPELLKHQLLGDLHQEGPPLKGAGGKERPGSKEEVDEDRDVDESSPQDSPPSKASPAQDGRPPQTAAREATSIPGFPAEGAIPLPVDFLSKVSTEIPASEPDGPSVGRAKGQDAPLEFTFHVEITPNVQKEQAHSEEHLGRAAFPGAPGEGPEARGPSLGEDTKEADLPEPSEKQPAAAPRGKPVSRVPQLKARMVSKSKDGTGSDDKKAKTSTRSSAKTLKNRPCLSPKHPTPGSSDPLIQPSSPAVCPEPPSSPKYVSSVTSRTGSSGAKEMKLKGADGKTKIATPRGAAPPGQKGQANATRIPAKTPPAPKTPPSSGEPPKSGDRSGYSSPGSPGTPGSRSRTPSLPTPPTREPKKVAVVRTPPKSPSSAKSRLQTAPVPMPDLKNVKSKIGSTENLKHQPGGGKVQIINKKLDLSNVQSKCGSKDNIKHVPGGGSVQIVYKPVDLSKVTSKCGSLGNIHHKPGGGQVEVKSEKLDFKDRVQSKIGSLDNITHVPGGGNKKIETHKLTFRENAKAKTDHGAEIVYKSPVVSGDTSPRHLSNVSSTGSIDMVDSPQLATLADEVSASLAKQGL
#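 His-tagged recombinant human tau (exons 2, 3 and 10 included), 1 uM, was induced to fibrillize by 30 uM sodium octadecylsulfate with compound present. After 15 h at 37 C, thioflavine S fluorescence (ex 450, em 510 nm) was read.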
# TSHR ag: activates the human thyroid stimulating hormone receptor | AID 926 | HEK293-CNG-TSHR cells (CNG channel as cAMP sensor), membrane potential dye, cAMP | P16473 | Potency, µM (doses to about 57.1 µM), hits mostly activators | hit rate 0.48% among 73,000; active = well fitted activation curve with a large enough effect in the main read-out, with a control signal flat, not every such curve was filed as active; inconclusive = small, poorly fitted or top-dose-only effect, or a change in a side signal; inactive = no such curve, though single readings can be large or run the other way; reference of the percent scale not stated here;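 note: the control signal comes from parental cells without the receptor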
#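 HEK 293 cells stably expressing TSHR and a cAMP-gated CNG channel; parental CNG-only cells as counterscreen. Cells preloaded 60 min with membrane potential dye plus 100 uM RO 20-1724, then compound 30 min; fluorescence read at 590 nm.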
# CRE Fsk mod: modulators of forskolin-stimulated CRE signaling in CHO cells; CHO CRE-bla reporter (cAMP response element driving beta-lactamase), forskolin EC10, beta-lactamase ratio; Potency, µM (titrated, usually from 38.2 µM), hits mostly activators; hit rate 2.5% among 71,000; AID 662; active = well fitted activation curve with a large enough effect in the signal ratio, with a control signal flat, not every such curve was filed as active; inconclusive = small, poorly fitted or top-dose-only effect, or effect the other way, or a change in a side signal; the % refers to the signal ratio
#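 The 460nm/530nm emission ratio after CCF4 loading defined %Activity, from which AC50 values were obtained. CRE-bla CHO cells received compound dilution series together with an EC10 level of NKH 477 for 3 hours at 37 degrees Celsius.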
# ERK AVP block: blocks ERK signaling stimulated by vasopressin; hit rate 0.99% among 72,000; Potency, µM (series often up to 57.5 µM), actives largely listed as inhibitors; HEK293-V1b, vasopressin-stimulated pERK AlphaScreen; note: nearly all actives have a fitted effect of over 55% in size
#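 Phosphorylated ERK1/2 detected via AlphaScreen bead proximity in lysates of V1b-expressing HEK293 cells given 25 nM vasopressin for 5 min after 30 min compound exposure (37 °C). AC50 from Hill equation; basal DMSO 0%, vasopressin 100%.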
# HEK293 cAMP ctrl: parental HEK293 cAMP activation (counter-screen) | parental HEK293 CNG cAMP sensor, membrane potential fluorescence | hit rate 2.5% among 73,000 | AID 938 | Potency, µM (doses to about 57.1 µM), hits mostly activators; note: nearly all actives have a fitted effect of over 55% in size
#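 Counterscreen for endogenous-receptor signalling: CNG-channel HEK 293 cells report cAMP rise by membrane depolarization. After 60 min dye equilibration with 100 uM RO 20-1724, compounds incubated 30 min before bottom-read fluorescence at 590 nm.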
# Numbers stand for hits; n = inactive; u = inconclusive; x = not tested or not shown; ! = repeats disagree; [ ] = dose if it differs, or a comment. Only some compounds are listed: those with a hit (about 7.4% of all), similar ones and a draw of the others. Unless noted, calls come from the whole dose curve; as a rule, active = well fitted curve in the direction sought with a large enough effect; inconclusive = small, poorly fitted or top-dose-only effect, or another doubt; inactive = no such curve, though single readings can be large; an effect the other way counts as inactive or inconclusive.
SMILES,Tau fil binding,TSHR ag,CRE Fsk mod,ERK AVP block,HEK293 cAMP ctrl
CC(C)[C@]1(Cl)CC[C@@H]2[C@]3(C)CCC[C@@](C)(C(=O)O)[C@H]3C[C@H](Cl)[C@@]2(Cl)[C@H]1Cl,n[11.4 µM],n[11.4 µM],n[7.6 µM],n[11.5 µM],n[11.4 µM]
C=CCn1c(SCc2ccc(OC)cc2)nnc1-c1cccnc1,n,n,n,n,n
O=C(COC(=O)c1cc(-c2ccco2)nc2ccccc12)NCc1ccc2c(c1)OCO2,12.6µM,u,u,u,u
COC(=O)c1c(NC(=O)c2ccc(Br)s2)sc2c1CCC2,n,n,n,n,n
COC(=O)c1c(NC(=O)c2nc3ccccc3s2)sc2c1CCN(C(C)=O)C2,u,n,3.16µM,x,n
COCCn1c(=O)c(-c2ccc(OC)cc2)nc2cnc(N3CCNCC3)nc21,n,u,u,n,u
CC(C)=CCC/C(C)=C/CO/N=C1/C[C@@H](O)[C@@H](O)[C@@H]2[C@@H]3C(=O)N(C[C@@H]4CCCO4)C(=O)[C@H]3CC[C@@H]12,x,n[11.4 µM],x,n[11.5 µM],n[11.4 µM]
O=c1c(-c2ccc(F)cc2)nc2cnc(N3CCOCC3)nc2n1C[C@H]1CCCO1,n,n,1µM,n,n
CSc1nc(NC(C)(C)C)nc(N2CCOCC2)n1,n,n,13µM,n,n
COc1cc(-c2nc(S(=O)(=O)c3ccccc3)c(N3CCOCC3)o2)cc(OC)c1OC,n,n,1.3µM,u,n
CCCCn1c(NCCC)nc2c1c(=O)[nH]c(=O)n2C,n,n,2.5µM,u,n
CC1(C)CCC(=O)N[C@H]1CC(=O)C[C@H]1NC(=O)CCC1(C)C,n[11.4 µM],n[11.4 µM],n[7.6 µM],n[11.5 µM],n[11.4 µM]
C[N+](C)(C)c1ncnc2c1ncn2[C@@H]1CCCCO1,n[11.4 µM],n[11.4 µM],n[7.6 µM],n[11.5 µM],n[11.4 µM]
C=CCn1c(SCC(=O)N2CCOCC2)nc2sc3c(c2c1=O)CCCC3,n,x,u,u,n
Cc1ccc(NC(=O)c2ccco2)c(NC(=O)CN2C(=O)c3ccccc3C2=O)c1,n,n,n,n,n
O=C(c1ccco1)N1CCC2(CC1)CN(Cc1cc(C(F)(F)F)cc(C(F)(F)F)c1)C2,n,u,n,n,16µM
CC(C)=CCC/C(C)=C/CO/N=C1/C[C@@H](O)[C@@H](O)[C@@H]2[C@@H]3C(=O)N(C[C@@H]4CCCO4)C(=O)[C@H]3CC[C@H]12,x,n[11.4 µM],x,n[11.5 µM],n[11.4 µM]
C=N[C@H](C(=O)N[C@@H]1C(=O)N2[C@@H]1SC(C)(C)[C@@H]2C(=O)O)c1ccccc1,n,n,n,n,n
O=C(O)C1C2C=CC(C2)C1C(=O)Nc1cccc(F)c1 (configuration not stated),n,n,n,n,n
CCCCCc1c(C)nc(Nc2nc(C)c3cc(OC)ccc3n2)[nH]c1=O,n,u,n,n,10µM
O=c1[nH]cc(CS(=O)(=O)Cc2c[nH]c(=O)[nH]c2=O)c(=O)[nH]1,n[11.4 µM],n[11.4 µM],n[7.6 µM],n[11.5 µM],n[11.4 µM]
CN(Cc1ccccc1)C(=O)CSc1nc2ccccc2c(=O)n1Cc1ccco1,n,u,u,n,25µM
Cc1cc(C(=O)CSc2nnc(-c3cccc(F)c3)n2N)c(C)n1Cc1ccc2c(c1)OCO2,n,u,u,n,10µM
Cc1cc(NCCOCCO)n2ncc(-c3ccc(Cl)cc3)c2n1,n,u,7.94µM,n,n
CCCCC(CC)COC(=O)C(C#N)=C(c1ccccc1)c1ccccc1 (configuration not stated),32µM,n,n,n,n
SMILES,Tau fil binding,TSHR ag,CRE Fsk mod,ERK AVP block,HEK293 cAMP ctrl
CCC(C)n1cnc2c(c1=O)c1nc3ccccc3nc1n2-c1ccc2c(c1)OCCO2 (configuration not stated),n,n,u,n,n
CCSc1oc(-c2ccco2)nc1S(=O)(=O)c1ccccc1,n,n[11.4 µM],n,n,n
CCOC(=O)c1cc2c(N)c(C(=O)c3cc(C#N)c(SC)nc3C)sc2nc1C,n,n,u,n,n
Cc1ccccc1C(=O)Nc1ccc2nc3n(c(=O)c2c1)CCC3,n,n,13µM,u,n
CCN(CC)S(=O)(=O)c1ccc2[nH]cc(C(=O)NCCc3ccc(OC)c(OC)c3)c(=O)c2c1,n,n,u,n,n
NC(=O)c1cnn2c(C(F)(F)F)cc(-c3ccccc3)nc12,n,n,u,u,n
CC(C)CO/N=C1/C[C@@H](O)[C@@H](O)[C@@H]2[C@@H]3C(=O)N(Cc4ccc5c(c4)OCO5)C(=O)[C@H]3CC[C@@H]12,x,n[11.4 µM],x,n[11.5 µM],n[11.4 µM]
c1ccc(CSc2nnc(-c3cccs3)n2Cc2ccco2)cc1,n,u,n,n,25.1µM
CC1(C)CC[C@]2(C(=O)O)CC[C@@]3(C)C(=CCC4[C@@]5(C)CCC(O)[C@@](C)(CO)C5CC[C@@]43C)C2C1 (some centres not stated),x,x,x,n,x
O=c1c(-c2ccccc2)nc2cnc(N3CCNCC3)nc2n1Cc1cccs1,5µM,n,u,n,n
C/C(CCC(=O)OC[C@@H]1O[C@H](C#Cc2ccccc2)C=C[C@@H]1Oc1ccc(C)cc1)=N/O[C@@H](C)c1cn([C@H](CO)Cc2ccccc2)nn1,x,n[11.4 µM],x,n[11.5 µM],n[11.4 µM]
CC1=C/C(=N/O)C([C@H]2C=C(C)CC(C)(C)[C@@H]2O)C(C)(C)C1 (some centres not stated),n[11.4 µM],n[11.4 µM],n[7.6 µM],n[11.5 µM],n[11.4 µM]
COc1ccc2nc(S(=O)Cc3ncc(C)c(OC)c3C)[nH]c2c1 (configuration not stated),n,n,5µM,n,n
O=C(Nc1ccc2c(c1)OCO2)C1Cc2ccccc2CN1S(=O)(=O)c1cccs1 (configuration not stated),25.1µM,n,u,n,n
CCOC(=O)C1CSC(Cc2ccc(OCc3ccc([N+](=O)[O-])cc3)cc2)N1 (configuration not stated),x,n,x,n,n
Cc1ccc(N(CC(=O)N2CC(=O)Nc3ccccc32)S(=O)(=O)c2ccc3c(c2)OCCO3)cc1,n,7.94µM,u,n,n
CC1=CC(=O)CC(C)(C)[C@@]1(O)/C=C\C(C)=C\C(=O)O,u,n,n,x,n
COc1ccc(CCNC(=O)c2c[nH]c3ccccc3c2=O)cc1OC,n,n,10µM,n,n
N#C/C(=C(\O)C(=O)O)c1ccc(-c2cccc3ccccc23)cc1,n[11.4 µM],n[11.4 µM],n[7.6 µM],n[11.5 µM],n[11.4 µM]
COc1ccc(C2CC(C(F)(F)F)n3ncc(C(=O)NCc4cccnc4)c3N2)cc1OC (configuration not stated),n,n,13µM,u,n
COc1ccc(C(c2nnnn2C2CCCC2)N2CCC(C)CC2)c(OC)c1 (configuration not stated),n,u,n,n,16µM
Cn1c(CSc2ccccc2)c(C#N)c2ccccc21,n,u,u,n,25µM
CO[C@H]1COC(=O)[C@H](C)NC(=O)C/C=C\[C@@H](C)[C@H](OC)COC(=O)[C@@H](OCc2ccccc2)/C=C\[C@@H]1C,x,n[11.4 µM],x,n[11.5 µM],n[11.4 µM]
c1ccc(-c2ccccc2-c2nc(-c3cccnc3)no2)cc1,n,u,10µM,n,u
CO[C@H]1COC(=O)C/C=C\[C@H](C)[C@@H](NS(=O)(=O)c2ccc(C)cc2)COC(=O)C/C=C\[C@@H]1C,x,n[11.4 µM],x,n[11.5 µM],n[11.4 µM]
COCCN(CCOC)C(=O)c1ccc(Cc2nc3ccccc3[nH]2)cc1,x,n,x,x,n
Cn1c(NCc2cccc(Br)c2)nc2ccccc21,n,n,n,31.6µM,n
CCCn1c(SCCc2ccccc2)nc2c1c(=O)[nH]c(=O)n2C,n,n,u,n,n
CN1CCN(c2ncc3nc(-c4ccc(Cl)cc4)c(=O)n(C)c3n2)CC1,3.2µM,n,u,n,n
O=C1C[C@H]2C(=O)[C@@H]1[C@@H](C(=O)O)[C@H]2C(=O)O,n[11.4 µM],n[11.4 µM],n[7.6 µM],n[11.5 µM],n[11.4 µM]
